The values that follow come from PubChem BioAssay (NCATS).

Experiment [1] concerns the target DNA dC->dU-editing enzyme APOBEC-3G (Homo sapiens) (UniProt Q9HC16). The experiment can be described thus: qHTS for inhibitors of Vif-A3G interactions: Validation (AID 588379; active = well fitted curve in the direction sought with a large enough effect; inconclusive = small, poorly fitted or top-dose-only effect, or another doubt; inactive = no such curve, though single readings can be large; an effect the other way counts as inactive or inconclusive; also: 0% is about no effect). The method in brief: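 Yellow fluorescence (Ex 488, Em 500-530) of Vif-coexpressing HeLa A3G-eYFP cells, scanned by Acumen cytometer, reports blocked A3G degradation. Cells plated at 700/well overnight at 37 deg C before compound addition, then a further overnight compound incubation at 37 deg C.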
A general note: qHTS replaces the single test concentration by a dilution series.

Experiment [2] in a line: qHTS for Inhibitors of ATXN expression: Validation (AID 588378; active = well fitted curve in the direction sought with a large enough effect; inconclusive = small, poorly fitted or top-dose-only effect, or another doubt; inactive = no such curve, though single readings can be large; an effect the other way counts as inactive or inconclusive; also: potency is read from the fitted curve at half-maximal effect; nearly all actives have a fitted effect of over 75% in size). The procedure, abridged:
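Luciferase luminescence (Bright-Glo) from an ATXN2-FFLuc HEK293 line after 24 h compound exposure at 37 °C, preceded by a CellTiter-Fluor fluorescence viability read. Serial dilutions of a reference ATXN2 inhibitor and a luciferase inhibitor served as controls.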

The target of experiment [3] is Ubiquitin carboxyl-terminal hydrolase 1 (Homo sapiens) (UniProt O94782). In words: Inhibitors of USP1/UAF1: Pilot qHTS (AID 504865; active = well fitted curve in the direction sought with a large enough effect; inconclusive = small, poorly fitted or top-dose-only effect, or another doubt; inactive = no such curve, though single readings can be large; an effect the other way counts as inactive or inconclusive; also: nearly all actives have a fitted effect of over 35% in size; also: potency is read from the fitted curve at half-maximal effect). The method in brief: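 Deubiquitinase activity followed as kinetic rhodamine fluorescence release from 150 nM Ub-Rho. 1 nM USP1/UAF1 with compound, after 15 min room-temperature preincubation, in HEPES pH 7.8 buffer containing TCEP, EDTA, BSA and Tween-20.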

Experiment [4] addresses Estrogen receptor (Homo sapiens) (UniProt P03372). The experiment can be described thus: qHTS assay for small molecule agonists of estrogen receptor alpha signaling (AID 588514).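 Also: 0% = vehicle only and 100% = reference agonist; nearly all actives have a fitted effect of over 70% in size.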 The method in brief: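 Read-out: CCF4 fluorescence from a beta-lactamase reporter in ER-alpha-UAS-bla HEK 293 cells after 18 hrs of compound exposure at 37 C. Normalized to 20 nM 17-beta-estradiol (100%) and DMSO (0%).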

Experiment [5] addresses Bile acid receptor (Homo sapiens) (UniProt Q96RI1). In words: qHTS assay for small molecule antagonists of farnesoid X receptor signaling (AID 588526). Also: % is scaled to controls: 0 for no effect and ±100 for the full control effect. The method in brief: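 Concentration-response titrations were fitted to the Hill equation for half-maximal inhibition and maximal response, with data normalised to 50 uM chenodeoxycholic acid and DMSO control wells. Cells: FXR-UAS-bla HEK293T, dialyzed FBS.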

The target is the same in experiment [6]. The experiment can be described thus: qHTS assay for small molecule agonists of farnesoid X receptor signaling (AID 588527).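 Also: series mostly up to about 77 µM; 0% = vehicle basal and 100% = reference agonist.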 To be noted: HEK293T FXR-UAS-bla, beta-lactamase ratio, 16 h; stronger effect = higher value. The method in brief:
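FXR-UAS-bla HEK293T, 10% dialyzed FBS; cpds up to 92 uM titration, 16 h 37 C; CCF4 dye 2 h RT; fluorescence. Normalized to chenodeoxycholic acid 100 uM (100%) and DMSO (0%); Hill fit gives EC50, efficacy.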

Experiment [7] addresses Glucocorticoid receptor (Homo sapiens) (UniProt P04150). The experiment can be described thus: qHTS assay for small molecule agonists of glucocorticoid receptor signaling (AID 588532; active = well fitted curve in the direction sought with a large enough effect in the signal ratio, with a control signal flat; inconclusive = small, poorly fitted or top-dose-only effect, or a change in a side signal; inactive = no such curve, though single readings can be large or run the other way; the % refers to the signal ratio;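 also: 100% = dexamethasone at 0.1 µM and 0% = DMSO only wells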). To be noted: HeLa MMTV-bla, beta-lactamase ratio, agonist, 18 h; stronger effect = higher value; percent of dexamethasone control, DMSO zero. The procedure, abridged:
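MMTV-bla HeLa, beta-lactamase reporter; medium with 1% charcoal/dextran-stripped FBS; cpds up to 92 uM, 18 h, 37 C; CCF4 readout 460/530 nm; Hill fit → EC50, efficacy vs 0.1 uM dexamethasone = 100%.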

For experiment [8], the target named is Peroxisome proliferator-activated receptor gamma (Homo sapiens) (UniProt P37231). The experiment can be described thus: qHTS assay for small molecule agonists of peroxisome proliferator-activated receptor gamma signaling (AID 588536; active = well fitted curve in the direction sought with a large enough effect in the signal ratio, with a control signal flat, not every such curve was filed as active; inconclusive = small, poorly fitted or top-dose-only effect, or effect the other way, or a change in a side signal; inactive = no such curve, though single readings can be large or run the other way; the % refers to the signal ratio;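 also: 0% = DMSO basal wells and 100% = rosiglitazone at 2 µM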). The procedure, abridged: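 Compound treatment: 16 h, 37 C, HEK293 GeneBLAzer cells. Detection: CCF4, 2 h RT. Values: Hill-fit EC50, efficacy as % of 2 uM rosiglitazone.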

Experiment [9] has the same target. In words: qHTS assay for small molecule antagonists of peroxisome proliferator-activated receptor gamma signaling (AID 588537; active = well fitted inhibition curve with a large enough effect in the signal ratio, with a control signal flat, not every such curve was filed as active; inconclusive = small, poorly fitted or top-dose-only effect, or effect the other way, or a change in a side signal; the % refers to the signal ratio;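 also: reporter cells co-stimulated with 50 nM rosiglitazone agonist during compound treatment; % of control where 0% means no effect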). The procedure, abridged: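 HEK293 cells, PPAR-gamma-UAS-bla, 3000/well. Pre-incubation 6-6.5 h, 37 C. Compound titration with rosiglitazone 50 nM final, 16 h. CCF4 dye, 2 h RT, dual-emission fluorescence.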
The target in experiment [10] is Vitamin D3 receptor (Homo sapiens) (UniProt P11473). In words: qHTS assay for small molecule antagonists of vitamin D receptor signaling (AID 588541).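 Also: receptor activated by calcitriol during compound treatment; series mostly up to about 77 µM; % is scaled to controls: 0 for no effect and ±100 for the full control effect.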 The procedure, abridged: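 VDR-UAS-bla HEK293T cells (2000/well, 2% charcoal-stripped FBS) were treated with titrated compounds plus 1-alpha,25-dihydroxyvitamin D3 (50 nM or 3 nM final) for 16 h at 37 C. CCF4 beta-lactamase fluorescence was read; Hill fits gave IC50.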

For experiment [11] the target is unchanged. In words: qHTS assay for small molecule agonists of vitamin D receptor signaling (AID 588543).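 Also: 0% = DMSO basal and 100% = reference agonist control.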 The procedure, abridged: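 Agonist-mode beta-lactamase reporter: HEK293T VDR-UAS-bla cells in charcoal-stripped 2% FBS, compound series 16 h 37 C, CCF4 2 h RT. EC50 from Hill fit, scaled against DMSO and 50 nM calcitriol control.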
Experiment [12] has as its target Estrogen receptor (Homo sapiens) (UniProt P03372). In words: qHTS assay for small molecule antagonists of estrogen receptor alpha signaling (AID 588513; active = well fitted curve in the direction sought with a large enough effect in the signal ratio, with a control signal flat, not every such curve was filed as active; inconclusive = small, poorly fitted or top-dose-only effect, or effect the other way, or a change in a side signal; inactive = no such curve, though single readings can be large or run the other way; the % refers to the signal ratio; also: potency is read from the fitted curve at half-maximal effect). The method in brief: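 Antagonist mode: inhibition of 0.5 nM 17-beta-estradiol-driven beta-lactamase reporter in HEK 293 ER-alpha-UAS-bla cells, 18 h at 37C, CCF4 readout after 2 h at RT. Normalised to estradiol and DMSO; titration fitted to Hill.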

Experiment [13] addresses Peroxisome proliferator-activated receptor delta (Homo sapiens) (UniProt Q03181). In words: qHTS assay for small molecule agonists of peroxisome proliferator-activated receptor delta signaling (AID 588534).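 Also: 0% = DMSO basal wells and 100% = positive control agonist at 10 µM.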 The method in brief:
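Titration series tested in agonist mode on beta-lactamase reporter cells; 18 hrs at 37 C after a 5 hr pre-incubation. Readout: CCF4 fluorescence, 2 hrs RT. Hill equation gives EC50 and maximal response.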

Experiment [14] can be described thus: qHTS assay for small molecule antagonists of peroxisome proliferator-activated receptor delta signaling (AID 588535; active = well fitted inhibition curve with a large enough effect in the signal ratio, with a control signal flat, not every such curve was filed as active; inconclusive = small, poorly fitted or top-dose-only effect, or effect the other way, or a change in a side signal; inactive = no such curve, though single readings can be large or run the other way; the % refers to the signal ratio;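 as to max response: cells co-treated with a PPAR-delta agonist as stimulator during compound exposure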). To be noted: HEK293T PPARd-UAS-bla, beta-lactamase FRET ratio, 18 h; 460 nm channel. The procedure, abridged:
(§1)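 Compounds tested in titration on PPAR-delta-UAS-bla HEK293T cells grown in charcoal/dextran-stripped serum (2%); beta-lactamase activity read via CCF4 emission at 460 and 530 nm.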

In experiment [15] the target is Peroxisome proliferator-activated receptor delta (Homo sapiens) (UniProt Q03181). The description is as above. The method in brief:
as §1

Active and inactive are the calls of the source. Unless noted, calls follow the shape of the full dose curve.

Chain of Vitamin D3 receptor (Homo sapiens) (P11473 whole entry, looked up): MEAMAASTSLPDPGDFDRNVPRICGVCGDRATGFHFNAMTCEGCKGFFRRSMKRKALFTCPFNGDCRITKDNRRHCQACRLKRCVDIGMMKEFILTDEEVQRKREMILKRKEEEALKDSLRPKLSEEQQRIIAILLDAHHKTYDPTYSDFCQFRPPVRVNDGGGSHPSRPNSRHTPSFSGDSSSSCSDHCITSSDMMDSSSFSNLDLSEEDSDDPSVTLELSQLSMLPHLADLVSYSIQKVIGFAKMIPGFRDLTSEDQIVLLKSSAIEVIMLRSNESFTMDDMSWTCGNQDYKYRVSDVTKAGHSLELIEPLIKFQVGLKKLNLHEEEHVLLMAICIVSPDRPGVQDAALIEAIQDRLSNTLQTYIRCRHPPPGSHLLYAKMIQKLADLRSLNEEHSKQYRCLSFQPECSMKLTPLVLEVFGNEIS
Chain of Estrogen receptor (Homo sapiens) (P03372 whole entry, looked up): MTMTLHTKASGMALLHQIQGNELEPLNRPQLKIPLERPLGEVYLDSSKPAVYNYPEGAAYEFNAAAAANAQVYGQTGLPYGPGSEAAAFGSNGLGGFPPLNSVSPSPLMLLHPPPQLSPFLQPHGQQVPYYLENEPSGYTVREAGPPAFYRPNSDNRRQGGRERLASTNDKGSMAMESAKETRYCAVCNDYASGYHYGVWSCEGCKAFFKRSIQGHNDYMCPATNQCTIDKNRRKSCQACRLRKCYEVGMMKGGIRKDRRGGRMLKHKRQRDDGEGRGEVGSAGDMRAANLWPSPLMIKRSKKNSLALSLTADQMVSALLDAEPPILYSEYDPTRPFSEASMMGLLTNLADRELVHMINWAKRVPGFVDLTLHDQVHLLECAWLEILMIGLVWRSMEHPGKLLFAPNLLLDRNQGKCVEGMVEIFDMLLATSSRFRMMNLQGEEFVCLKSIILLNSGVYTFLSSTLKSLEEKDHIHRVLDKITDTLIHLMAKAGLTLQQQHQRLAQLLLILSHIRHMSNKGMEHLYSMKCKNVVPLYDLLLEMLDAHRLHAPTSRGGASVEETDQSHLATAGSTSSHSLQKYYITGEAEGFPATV
Chain of Peroxisome proliferator-activated receptor gamma (Homo sapiens) (P37231 whole entry, looked up): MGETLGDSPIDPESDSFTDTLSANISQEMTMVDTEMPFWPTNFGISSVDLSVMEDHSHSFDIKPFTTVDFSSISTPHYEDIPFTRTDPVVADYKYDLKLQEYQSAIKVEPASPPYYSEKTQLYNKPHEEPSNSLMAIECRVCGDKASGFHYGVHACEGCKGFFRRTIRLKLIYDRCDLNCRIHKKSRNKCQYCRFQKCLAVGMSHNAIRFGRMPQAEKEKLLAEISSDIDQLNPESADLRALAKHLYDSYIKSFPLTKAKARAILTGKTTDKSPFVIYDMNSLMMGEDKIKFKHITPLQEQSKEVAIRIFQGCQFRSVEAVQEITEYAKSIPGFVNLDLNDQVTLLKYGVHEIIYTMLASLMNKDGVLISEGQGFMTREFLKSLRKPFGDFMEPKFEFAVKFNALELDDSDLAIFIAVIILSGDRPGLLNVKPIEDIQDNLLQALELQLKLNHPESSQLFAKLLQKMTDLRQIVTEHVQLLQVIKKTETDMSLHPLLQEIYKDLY
Chain of Ubiquitin carboxyl-terminal hydrolase 1 (Homo sapiens) (O94782 whole entry, looked up): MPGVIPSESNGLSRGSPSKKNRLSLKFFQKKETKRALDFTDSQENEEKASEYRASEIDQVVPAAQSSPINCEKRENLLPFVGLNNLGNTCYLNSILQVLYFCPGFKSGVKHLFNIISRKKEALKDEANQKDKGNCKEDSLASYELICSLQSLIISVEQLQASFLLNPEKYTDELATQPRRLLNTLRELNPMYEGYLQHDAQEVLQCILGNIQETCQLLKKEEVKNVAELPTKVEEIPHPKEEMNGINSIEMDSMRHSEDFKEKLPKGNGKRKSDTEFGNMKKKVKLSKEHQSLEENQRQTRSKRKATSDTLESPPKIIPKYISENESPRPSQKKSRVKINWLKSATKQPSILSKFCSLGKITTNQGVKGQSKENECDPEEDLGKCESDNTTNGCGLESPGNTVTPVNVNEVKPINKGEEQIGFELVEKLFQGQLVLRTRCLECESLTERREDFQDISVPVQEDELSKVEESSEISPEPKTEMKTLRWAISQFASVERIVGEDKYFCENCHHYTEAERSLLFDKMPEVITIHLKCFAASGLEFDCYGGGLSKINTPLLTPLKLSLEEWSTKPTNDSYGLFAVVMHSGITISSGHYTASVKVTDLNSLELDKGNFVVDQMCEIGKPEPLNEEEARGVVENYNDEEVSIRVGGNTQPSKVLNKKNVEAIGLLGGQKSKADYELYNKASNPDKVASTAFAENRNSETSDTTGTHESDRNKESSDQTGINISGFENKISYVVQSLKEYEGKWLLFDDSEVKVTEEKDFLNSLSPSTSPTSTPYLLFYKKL
Chain of Bile acid receptor (Homo sapiens) (Q96RI1 whole entry, looked up): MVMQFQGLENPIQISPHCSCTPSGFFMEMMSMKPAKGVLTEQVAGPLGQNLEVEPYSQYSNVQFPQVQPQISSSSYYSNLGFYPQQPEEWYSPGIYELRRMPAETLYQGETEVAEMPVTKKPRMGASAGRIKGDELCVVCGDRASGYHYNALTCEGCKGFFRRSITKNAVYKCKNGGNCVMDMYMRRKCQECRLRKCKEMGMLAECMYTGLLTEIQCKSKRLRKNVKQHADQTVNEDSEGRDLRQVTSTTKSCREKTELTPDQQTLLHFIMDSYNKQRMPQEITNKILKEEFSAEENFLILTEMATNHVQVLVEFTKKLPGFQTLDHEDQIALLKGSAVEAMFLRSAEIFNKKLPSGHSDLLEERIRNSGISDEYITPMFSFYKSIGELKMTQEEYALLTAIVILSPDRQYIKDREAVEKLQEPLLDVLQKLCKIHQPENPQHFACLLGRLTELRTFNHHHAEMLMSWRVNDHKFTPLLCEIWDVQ
Chain of Glucocorticoid receptor (Homo sapiens) (P04150 whole entry, looked up): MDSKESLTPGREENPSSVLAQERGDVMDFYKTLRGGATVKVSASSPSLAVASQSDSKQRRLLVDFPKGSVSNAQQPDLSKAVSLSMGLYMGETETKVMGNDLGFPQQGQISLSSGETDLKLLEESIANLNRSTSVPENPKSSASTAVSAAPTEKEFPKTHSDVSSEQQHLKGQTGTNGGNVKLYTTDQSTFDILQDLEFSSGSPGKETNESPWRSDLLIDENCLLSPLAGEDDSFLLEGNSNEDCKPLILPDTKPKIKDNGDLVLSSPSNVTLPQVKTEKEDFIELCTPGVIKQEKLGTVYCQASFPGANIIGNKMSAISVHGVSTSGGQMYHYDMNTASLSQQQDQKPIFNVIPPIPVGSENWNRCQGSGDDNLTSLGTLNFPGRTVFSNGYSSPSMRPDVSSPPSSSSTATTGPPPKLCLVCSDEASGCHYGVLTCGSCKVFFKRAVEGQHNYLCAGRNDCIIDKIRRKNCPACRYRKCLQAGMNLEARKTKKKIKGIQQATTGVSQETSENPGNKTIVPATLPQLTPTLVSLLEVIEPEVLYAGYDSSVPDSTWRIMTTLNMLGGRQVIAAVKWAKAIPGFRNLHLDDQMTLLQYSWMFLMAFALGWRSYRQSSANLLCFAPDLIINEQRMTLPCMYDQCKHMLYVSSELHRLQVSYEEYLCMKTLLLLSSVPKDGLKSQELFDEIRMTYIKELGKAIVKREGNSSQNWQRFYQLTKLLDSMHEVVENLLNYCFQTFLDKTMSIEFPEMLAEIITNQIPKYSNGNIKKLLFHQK
Chain of DNA dC->dU-editing enzyme APOBEC-3G (Homo sapiens) (Q9HC16 whole entry, looked up): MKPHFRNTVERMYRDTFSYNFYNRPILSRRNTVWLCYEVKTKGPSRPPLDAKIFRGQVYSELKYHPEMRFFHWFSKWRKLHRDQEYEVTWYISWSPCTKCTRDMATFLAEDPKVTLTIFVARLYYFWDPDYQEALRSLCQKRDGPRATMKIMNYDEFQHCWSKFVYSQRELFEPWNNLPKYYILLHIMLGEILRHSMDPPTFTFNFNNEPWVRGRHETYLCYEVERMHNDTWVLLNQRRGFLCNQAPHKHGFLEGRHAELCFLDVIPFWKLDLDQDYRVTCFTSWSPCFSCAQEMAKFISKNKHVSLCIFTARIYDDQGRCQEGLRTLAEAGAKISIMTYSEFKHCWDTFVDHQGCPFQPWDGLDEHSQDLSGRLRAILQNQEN
Chain of Peroxisome proliferator-activated receptor delta (Homo sapiens) (Q03181 whole entry, looked up): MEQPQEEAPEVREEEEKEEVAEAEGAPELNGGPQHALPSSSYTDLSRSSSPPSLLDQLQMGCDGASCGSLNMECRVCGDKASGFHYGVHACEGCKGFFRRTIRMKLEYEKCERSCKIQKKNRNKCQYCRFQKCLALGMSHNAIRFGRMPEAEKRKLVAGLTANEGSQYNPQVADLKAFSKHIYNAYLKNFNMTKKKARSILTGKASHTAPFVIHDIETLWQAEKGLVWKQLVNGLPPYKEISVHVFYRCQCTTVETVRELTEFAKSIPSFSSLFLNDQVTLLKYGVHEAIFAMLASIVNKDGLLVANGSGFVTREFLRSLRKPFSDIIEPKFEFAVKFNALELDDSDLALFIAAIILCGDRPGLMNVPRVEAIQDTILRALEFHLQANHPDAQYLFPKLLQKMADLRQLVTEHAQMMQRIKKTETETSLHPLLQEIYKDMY

In the case of `COc1ccc(C(=O)N2CCCC2=O)cc1`, in experiment [1], the call was inactive.

Take `O=C(O)c1nn(Cc2ccc(Cl)cc2Cl)c2ccccc12`: the call in [1] was inactive.

For the compound `COC(=O)C1=C(C)NC(C)=C(C(=O)OC)C1c1ccccc1[N+](=O)[O-]`, in [2], the Potency is 11.2 µM (active).

On to `CC[C@H]1CN2CCc3cc(OC)c(OC)cc3[C@@H]2C[C@@H]1C[C@H]1NCCc2cc(OC)c(OC)cc21`, for which, in experiment [2], the Potency was 0.282 µM (active).

As to `NC(=O)OCCCc1ccccc1`, the Potency result in experiment [3] was “inactive”.

`CCNc1nc(Cl)nc(NCC)n1`: the Potency result in experiment [3], in experiment [4], in experiment [5] and in experiment [9] was “inactive” throughout. Further, the activation in experiment [6] is -2% (inactive); in experiment [7] it was 3.33% (inactive). Moreover, the compound was classed as inactive in [8], in [10] and in experiment [11].

Consider `CCCCCCCCCCCCCCCC[n+]1ccccc1`, for which the Potency in [3] was 20 µM (active).

As to `CC(C)[N+](C)(CCC(C(N)=O)(c1ccccc1)c1ccccc1)C(C)C`, the Potency entry in experiment [3] was “inactive”.

As for `CCN(Cc1ccc(Cl)nc1)/C(=C/[N+](=O)[O-])NC`, the Potency result in [3] was “inactive”.

With `C[C@H]1C(=O)O[C@@H]2CCN3CC=C(COC(=O)[C@](C)(O)[C@]1(C)O)[C@H]23`, the Potency result in experiment [3], in [12], in experiment [4], in experiment [5] and in experiment [9] was “inactive” each time. Moreover, the activation in experiment [6] was 2.9% (inactive); in experiment [7], 8.93% (inactive). Further, the compound was classed as inactive in experiment [13], in experiment [8], in experiment [10] and in experiment [11].

`N#Cc1nn(-c2c(Cl)cc(C(F)(F)F)cc2Cl)c(N)c1S(=O)C(F)(F)F` (stereo not drawn): the Potency entry in [3] and in experiment [4] was “inactive” in each case. Also, the figures for the activation in experiment [6] and in experiment [7] were 6.05% (inactive) and -6.58% (inactive), respectively.

With `CCCCCCCCCCCC[N+](C)(C)CCOc1ccccc1`, the Potency in experiment [3] is 79.4 µM (active); in experiment [12], 12.6 µM [inconclusive] (active). Besides, the result in experiment [10] and in experiment [11] was inactive.

Regarding `Oc1c(Br)cc(Br)cc1Br`, the Potency result in experiment [3], in [12], in experiment [4], in experiment [15] and in experiment [9] was “inactive” in each case. For the same compound, the max response in experiment [14] turned out to be 18.5%. For the same compound, the compound was called inactive in experiment [8].
